# Results reported in ChEMBL document CHEMBL1961873, “Compounds: GSK PKIS; Assays: Nanosyn kinase panel” (2012).
# Key:
# [1] = biological target: T1, Inhibitor of nuclear factor kappa-B kinase subunit epsilon (Homo sapiens) (UniProt Q14164); conditions: at 1 µM;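 further: reported values are averaged percent inhibition figures against human IKKε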
# T1 sequence (whole entry): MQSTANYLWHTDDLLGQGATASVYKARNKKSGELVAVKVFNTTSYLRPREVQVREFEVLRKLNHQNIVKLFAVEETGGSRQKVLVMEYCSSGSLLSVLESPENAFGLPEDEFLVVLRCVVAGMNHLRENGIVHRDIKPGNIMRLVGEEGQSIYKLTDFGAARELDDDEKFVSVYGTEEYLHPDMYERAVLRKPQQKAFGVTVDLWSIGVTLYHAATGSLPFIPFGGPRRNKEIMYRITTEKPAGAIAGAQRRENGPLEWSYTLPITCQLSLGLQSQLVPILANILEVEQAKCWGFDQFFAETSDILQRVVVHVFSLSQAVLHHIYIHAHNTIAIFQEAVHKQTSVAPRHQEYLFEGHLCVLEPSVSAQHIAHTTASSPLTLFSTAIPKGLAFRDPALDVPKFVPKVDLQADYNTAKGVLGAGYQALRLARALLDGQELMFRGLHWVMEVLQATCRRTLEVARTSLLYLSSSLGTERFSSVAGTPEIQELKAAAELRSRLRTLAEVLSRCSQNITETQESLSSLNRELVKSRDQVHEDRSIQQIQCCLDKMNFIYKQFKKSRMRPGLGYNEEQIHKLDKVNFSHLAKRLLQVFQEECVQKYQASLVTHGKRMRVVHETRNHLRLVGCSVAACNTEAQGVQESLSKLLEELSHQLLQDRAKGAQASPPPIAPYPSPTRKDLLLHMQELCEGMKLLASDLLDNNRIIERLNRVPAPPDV
# [2] = biological target: T2, Serine/threonine-protein kinase Nek1 (Homo sapiens) (UniProt Q96PY6); conditions: at 0.1 µM
# T2 sequence (whole entry): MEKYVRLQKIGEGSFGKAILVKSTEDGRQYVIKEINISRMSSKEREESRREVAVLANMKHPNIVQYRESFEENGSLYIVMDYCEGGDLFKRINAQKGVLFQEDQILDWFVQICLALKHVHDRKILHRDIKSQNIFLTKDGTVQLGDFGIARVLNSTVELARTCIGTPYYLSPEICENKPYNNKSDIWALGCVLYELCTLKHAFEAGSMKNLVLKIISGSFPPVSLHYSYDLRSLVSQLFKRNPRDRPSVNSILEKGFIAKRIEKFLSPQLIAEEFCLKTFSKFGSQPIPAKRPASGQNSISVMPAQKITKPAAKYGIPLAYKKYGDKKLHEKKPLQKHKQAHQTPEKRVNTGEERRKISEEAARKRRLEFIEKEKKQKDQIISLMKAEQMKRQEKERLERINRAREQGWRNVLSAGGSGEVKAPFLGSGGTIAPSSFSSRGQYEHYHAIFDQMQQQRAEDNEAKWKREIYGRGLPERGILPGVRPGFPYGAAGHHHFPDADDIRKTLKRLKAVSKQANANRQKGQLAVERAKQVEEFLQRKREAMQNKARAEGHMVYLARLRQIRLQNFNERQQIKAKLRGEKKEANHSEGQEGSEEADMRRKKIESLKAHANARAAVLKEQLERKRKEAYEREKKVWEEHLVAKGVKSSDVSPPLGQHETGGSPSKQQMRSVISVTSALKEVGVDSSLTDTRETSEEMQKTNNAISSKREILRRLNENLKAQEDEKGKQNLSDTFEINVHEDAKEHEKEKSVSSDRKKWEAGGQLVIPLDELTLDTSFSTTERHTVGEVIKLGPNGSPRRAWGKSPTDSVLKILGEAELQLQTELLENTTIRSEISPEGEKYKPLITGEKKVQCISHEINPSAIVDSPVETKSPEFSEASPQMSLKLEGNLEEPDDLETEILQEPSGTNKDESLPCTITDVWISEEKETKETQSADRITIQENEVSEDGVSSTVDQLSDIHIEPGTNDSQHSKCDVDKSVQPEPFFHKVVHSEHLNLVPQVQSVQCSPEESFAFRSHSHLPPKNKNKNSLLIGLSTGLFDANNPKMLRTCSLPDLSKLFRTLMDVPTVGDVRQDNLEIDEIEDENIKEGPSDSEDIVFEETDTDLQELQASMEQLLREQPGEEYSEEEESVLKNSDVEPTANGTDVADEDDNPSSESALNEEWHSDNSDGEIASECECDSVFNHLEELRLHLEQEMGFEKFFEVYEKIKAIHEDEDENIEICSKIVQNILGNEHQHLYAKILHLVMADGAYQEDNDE
# [3] = biological target: T2, Serine/threonine-protein kinase Nek1 (Homo sapiens); conditions: at 1 µM
# [4] = biological target: T3, Serine/threonine-protein kinase Nek2 (Homo sapiens) (UniProt P51955); conditions: at 0.1 µM
# T3 sequence (whole entry): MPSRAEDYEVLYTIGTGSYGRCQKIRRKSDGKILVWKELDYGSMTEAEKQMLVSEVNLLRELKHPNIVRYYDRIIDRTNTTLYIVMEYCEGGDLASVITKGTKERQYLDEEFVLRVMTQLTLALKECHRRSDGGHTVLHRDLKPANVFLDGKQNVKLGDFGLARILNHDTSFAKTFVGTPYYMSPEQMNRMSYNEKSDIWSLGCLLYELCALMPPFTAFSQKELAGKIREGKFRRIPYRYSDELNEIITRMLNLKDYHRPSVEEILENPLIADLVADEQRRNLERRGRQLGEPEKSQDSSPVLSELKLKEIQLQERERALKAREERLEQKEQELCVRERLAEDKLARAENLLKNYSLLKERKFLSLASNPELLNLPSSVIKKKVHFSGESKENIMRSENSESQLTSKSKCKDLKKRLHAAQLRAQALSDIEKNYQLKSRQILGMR
# [5] = biological target: T3, Serine/threonine-protein kinase Nek2 (Homo sapiens); conditions: at 1 µM
# [6] = biological target: Serine/threonine-protein kinase Nek6 (Homo sapiens) (UniProt Q9HC98); conditions: at 0.1 µM
# [7] = biological target: Serine/threonine-protein kinase Nek6 (Homo sapiens) (UniProt Q9HC98); conditions: at 1 µM
# [8] = biological target: Serine/threonine-protein kinase Nek7 (Homo sapiens) (UniProt Q8TDX7); conditions: at 0.1 µM
# [9] = biological target: Serine/threonine-protein kinase Nek7 (Homo sapiens) (UniProt Q8TDX7); conditions: at 1 µM
# [10] = biological target: T4, Serine/threonine-protein kinase Nek9 (Homo sapiens) (UniProt Q8TD19); conditions: at 0.1 µM
# T4 sequence (whole entry): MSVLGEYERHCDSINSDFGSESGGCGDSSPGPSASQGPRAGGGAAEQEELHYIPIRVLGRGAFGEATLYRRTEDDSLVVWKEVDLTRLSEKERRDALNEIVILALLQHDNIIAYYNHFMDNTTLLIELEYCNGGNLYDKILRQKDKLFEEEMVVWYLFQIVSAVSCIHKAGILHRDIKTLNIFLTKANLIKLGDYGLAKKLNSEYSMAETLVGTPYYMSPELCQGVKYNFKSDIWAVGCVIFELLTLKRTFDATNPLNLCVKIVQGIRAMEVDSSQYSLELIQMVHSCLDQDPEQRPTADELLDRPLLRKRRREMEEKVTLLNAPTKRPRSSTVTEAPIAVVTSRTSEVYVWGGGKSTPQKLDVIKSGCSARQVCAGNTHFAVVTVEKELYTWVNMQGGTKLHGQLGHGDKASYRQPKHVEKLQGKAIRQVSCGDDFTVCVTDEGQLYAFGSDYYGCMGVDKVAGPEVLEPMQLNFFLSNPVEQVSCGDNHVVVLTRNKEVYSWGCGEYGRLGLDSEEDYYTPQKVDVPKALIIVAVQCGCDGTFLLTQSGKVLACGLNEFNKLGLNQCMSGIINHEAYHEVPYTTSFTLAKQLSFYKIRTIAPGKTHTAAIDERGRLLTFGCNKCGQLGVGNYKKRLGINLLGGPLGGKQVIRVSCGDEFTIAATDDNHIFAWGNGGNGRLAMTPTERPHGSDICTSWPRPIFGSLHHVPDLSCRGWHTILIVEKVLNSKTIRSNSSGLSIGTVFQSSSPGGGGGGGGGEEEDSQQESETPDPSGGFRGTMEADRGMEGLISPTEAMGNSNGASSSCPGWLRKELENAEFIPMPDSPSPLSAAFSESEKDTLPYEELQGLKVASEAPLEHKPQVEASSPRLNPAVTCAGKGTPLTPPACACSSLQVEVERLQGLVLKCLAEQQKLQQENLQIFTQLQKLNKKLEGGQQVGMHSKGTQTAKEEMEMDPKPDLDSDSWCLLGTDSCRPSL
# [11] = biological target: T4, Serine/threonine-protein kinase Nek9 (Homo sapiens); conditions: at 1 µM
# [12] = biological target: Serine/threonine-protein kinase PLK1 (Homo sapiens) (UniProt P53350); conditions: at 0.1 µM
# [13] = biological target: Serine/threonine-protein kinase PLK1 (Homo sapiens) (UniProt P53350); conditions: at 1 µM
# [14] = biological target: T5, Dual specificity protein kinase TTK (Homo sapiens) (UniProt P33981); conditions: at 0.1 µM
# T5 sequence (whole entry): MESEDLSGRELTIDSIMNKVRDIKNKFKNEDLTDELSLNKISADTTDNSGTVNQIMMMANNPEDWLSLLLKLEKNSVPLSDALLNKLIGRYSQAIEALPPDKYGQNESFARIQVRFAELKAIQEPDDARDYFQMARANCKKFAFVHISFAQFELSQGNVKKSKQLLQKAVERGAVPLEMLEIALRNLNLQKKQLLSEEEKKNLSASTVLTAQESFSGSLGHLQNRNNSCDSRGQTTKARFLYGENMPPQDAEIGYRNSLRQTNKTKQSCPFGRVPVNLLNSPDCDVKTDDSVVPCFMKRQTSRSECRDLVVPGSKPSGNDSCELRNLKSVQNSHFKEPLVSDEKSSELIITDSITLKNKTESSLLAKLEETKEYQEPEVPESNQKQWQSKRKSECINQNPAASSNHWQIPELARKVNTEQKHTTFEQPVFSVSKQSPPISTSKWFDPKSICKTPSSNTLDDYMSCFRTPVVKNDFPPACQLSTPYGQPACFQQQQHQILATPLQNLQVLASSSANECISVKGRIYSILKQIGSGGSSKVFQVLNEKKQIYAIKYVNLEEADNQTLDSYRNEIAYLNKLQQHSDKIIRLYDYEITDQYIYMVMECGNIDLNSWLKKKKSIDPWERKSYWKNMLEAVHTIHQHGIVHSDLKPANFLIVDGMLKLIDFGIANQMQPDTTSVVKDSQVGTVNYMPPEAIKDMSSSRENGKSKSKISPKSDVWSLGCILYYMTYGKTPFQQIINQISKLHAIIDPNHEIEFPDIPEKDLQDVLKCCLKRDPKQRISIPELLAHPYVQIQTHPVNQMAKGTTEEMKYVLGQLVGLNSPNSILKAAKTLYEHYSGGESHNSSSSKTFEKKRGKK
# [15] = system: T6, Receptor-type tyrosine-protein kinase FLT3 (Homo sapiens), P36888 [D835Y]; conditions: at 1 µM
# T6 sequence (whole entry): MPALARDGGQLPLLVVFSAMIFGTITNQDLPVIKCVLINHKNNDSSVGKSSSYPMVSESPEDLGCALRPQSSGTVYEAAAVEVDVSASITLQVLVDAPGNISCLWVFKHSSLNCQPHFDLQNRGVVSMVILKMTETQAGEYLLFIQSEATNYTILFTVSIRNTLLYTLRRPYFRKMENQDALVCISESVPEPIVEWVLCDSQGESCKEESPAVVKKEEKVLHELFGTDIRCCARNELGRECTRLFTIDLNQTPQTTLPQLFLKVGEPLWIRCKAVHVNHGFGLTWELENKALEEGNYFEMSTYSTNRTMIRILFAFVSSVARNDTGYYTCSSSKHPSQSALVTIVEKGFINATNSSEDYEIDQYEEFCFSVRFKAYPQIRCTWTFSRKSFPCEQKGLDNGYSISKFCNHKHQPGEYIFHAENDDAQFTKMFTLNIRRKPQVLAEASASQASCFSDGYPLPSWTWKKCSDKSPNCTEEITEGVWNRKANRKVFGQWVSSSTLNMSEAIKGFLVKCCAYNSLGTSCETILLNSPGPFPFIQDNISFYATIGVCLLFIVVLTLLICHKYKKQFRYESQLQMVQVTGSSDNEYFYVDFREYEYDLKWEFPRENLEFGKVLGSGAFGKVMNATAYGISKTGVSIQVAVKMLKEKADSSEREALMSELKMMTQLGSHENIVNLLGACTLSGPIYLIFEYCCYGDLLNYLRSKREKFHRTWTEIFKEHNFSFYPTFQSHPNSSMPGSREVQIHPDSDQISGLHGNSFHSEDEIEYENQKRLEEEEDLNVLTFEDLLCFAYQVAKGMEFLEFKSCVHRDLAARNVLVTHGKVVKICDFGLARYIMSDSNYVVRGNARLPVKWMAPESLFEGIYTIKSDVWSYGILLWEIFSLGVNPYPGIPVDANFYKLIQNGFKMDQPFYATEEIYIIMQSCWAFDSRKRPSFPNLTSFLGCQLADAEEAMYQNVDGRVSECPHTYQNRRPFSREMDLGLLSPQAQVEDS
# [16] = biological target: Vascular endothelial growth factor receptor 3 (Homo sapiens) (UniProt P35916); conditions: at 0.1 µM
# [17] = biological target: Vascular endothelial growth factor receptor 3 (Homo sapiens) (UniProt P35916); conditions: at 1 µM
# [18] = biological target: Macrophage colony-stimulating factor 1 receptor (Homo sapiens) (UniProt P07333); conditions: at 0.1 µM
# [19] = biological target: Macrophage colony-stimulating factor 1 receptor (Homo sapiens) (UniProt P07333); conditions: at 1 µM
# [20] = biological target: Tyrosine-protein kinase Fyn (Homo sapiens) (UniProt P06241); conditions: at 0.1 µM
# Sequence of Tyrosine-protein kinase Fyn (Homo sapiens) (P06241 2-537 limits assumed): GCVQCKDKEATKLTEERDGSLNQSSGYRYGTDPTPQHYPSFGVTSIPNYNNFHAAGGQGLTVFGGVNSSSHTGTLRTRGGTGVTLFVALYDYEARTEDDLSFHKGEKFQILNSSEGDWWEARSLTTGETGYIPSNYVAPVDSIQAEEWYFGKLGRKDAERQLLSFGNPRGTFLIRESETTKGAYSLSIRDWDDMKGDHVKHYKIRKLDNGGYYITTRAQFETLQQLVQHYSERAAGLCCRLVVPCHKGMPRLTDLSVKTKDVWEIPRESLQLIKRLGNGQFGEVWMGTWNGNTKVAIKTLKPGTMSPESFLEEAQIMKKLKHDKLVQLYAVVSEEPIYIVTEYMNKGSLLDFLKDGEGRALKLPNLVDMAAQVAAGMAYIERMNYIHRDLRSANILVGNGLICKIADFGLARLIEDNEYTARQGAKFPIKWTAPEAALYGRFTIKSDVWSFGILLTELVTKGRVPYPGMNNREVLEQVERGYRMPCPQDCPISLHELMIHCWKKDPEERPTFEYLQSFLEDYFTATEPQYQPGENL
# Sequence of Serine/threonine-protein kinase Nek6 (Homo sapiens) (Q9HC98 whole entry): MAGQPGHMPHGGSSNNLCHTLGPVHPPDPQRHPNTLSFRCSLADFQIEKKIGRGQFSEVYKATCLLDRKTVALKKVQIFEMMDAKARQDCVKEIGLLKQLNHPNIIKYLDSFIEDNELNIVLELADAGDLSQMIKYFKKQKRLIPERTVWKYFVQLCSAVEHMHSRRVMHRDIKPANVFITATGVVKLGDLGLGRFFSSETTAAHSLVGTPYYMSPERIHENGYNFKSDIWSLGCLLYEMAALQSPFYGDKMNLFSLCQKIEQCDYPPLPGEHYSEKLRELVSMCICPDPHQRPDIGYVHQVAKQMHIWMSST
# Sequence of Vascular endothelial growth factor receptor 3 (Homo sapiens) (P35916 whole entry): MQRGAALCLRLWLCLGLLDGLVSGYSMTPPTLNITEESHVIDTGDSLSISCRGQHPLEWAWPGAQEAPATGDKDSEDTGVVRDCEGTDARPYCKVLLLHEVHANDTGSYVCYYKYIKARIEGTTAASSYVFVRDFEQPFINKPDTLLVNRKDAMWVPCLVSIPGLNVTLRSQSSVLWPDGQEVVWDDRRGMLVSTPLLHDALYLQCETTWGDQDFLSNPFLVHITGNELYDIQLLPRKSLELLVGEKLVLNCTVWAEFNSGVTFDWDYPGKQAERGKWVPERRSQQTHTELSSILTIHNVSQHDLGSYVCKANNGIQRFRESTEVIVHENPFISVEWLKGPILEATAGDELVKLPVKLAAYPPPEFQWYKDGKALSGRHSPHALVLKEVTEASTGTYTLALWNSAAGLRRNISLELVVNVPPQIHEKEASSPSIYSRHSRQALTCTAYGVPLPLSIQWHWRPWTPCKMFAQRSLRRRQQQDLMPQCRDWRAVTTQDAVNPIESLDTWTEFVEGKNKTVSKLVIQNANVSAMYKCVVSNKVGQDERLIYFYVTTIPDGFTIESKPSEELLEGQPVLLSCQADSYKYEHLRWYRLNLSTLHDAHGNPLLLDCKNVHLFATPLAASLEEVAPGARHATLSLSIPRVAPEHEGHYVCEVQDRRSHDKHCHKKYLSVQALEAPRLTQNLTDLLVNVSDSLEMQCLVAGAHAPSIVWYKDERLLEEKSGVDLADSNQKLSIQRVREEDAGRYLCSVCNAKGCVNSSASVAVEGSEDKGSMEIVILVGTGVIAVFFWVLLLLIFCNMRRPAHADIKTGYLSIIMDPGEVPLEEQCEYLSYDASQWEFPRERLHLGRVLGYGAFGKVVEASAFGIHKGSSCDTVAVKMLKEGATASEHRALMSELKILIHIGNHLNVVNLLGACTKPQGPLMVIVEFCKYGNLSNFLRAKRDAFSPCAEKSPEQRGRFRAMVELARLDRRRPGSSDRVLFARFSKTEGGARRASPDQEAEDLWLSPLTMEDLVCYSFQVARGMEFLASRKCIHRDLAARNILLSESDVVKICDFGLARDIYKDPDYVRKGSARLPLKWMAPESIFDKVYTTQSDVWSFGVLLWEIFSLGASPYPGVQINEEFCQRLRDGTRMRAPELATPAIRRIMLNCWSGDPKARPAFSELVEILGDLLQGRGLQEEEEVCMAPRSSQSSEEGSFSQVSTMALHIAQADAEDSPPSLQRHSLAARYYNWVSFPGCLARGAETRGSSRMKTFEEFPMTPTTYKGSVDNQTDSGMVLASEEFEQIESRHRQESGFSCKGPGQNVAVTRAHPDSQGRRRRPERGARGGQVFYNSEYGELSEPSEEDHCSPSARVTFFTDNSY
# Sequence of Serine/threonine-protein kinase Nek7 (Homo sapiens) (Q8TDX7 whole entry, looked up): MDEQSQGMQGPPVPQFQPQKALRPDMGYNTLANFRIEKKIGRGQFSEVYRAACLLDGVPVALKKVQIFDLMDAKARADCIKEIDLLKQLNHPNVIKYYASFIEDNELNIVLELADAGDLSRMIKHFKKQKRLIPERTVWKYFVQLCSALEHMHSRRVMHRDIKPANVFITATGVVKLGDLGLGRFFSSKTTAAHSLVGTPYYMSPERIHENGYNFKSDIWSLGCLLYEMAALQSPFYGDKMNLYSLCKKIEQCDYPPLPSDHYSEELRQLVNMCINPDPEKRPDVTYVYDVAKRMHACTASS
# Sequence of Serine/threonine-protein kinase PLK1 (Homo sapiens) (P53350 whole entry): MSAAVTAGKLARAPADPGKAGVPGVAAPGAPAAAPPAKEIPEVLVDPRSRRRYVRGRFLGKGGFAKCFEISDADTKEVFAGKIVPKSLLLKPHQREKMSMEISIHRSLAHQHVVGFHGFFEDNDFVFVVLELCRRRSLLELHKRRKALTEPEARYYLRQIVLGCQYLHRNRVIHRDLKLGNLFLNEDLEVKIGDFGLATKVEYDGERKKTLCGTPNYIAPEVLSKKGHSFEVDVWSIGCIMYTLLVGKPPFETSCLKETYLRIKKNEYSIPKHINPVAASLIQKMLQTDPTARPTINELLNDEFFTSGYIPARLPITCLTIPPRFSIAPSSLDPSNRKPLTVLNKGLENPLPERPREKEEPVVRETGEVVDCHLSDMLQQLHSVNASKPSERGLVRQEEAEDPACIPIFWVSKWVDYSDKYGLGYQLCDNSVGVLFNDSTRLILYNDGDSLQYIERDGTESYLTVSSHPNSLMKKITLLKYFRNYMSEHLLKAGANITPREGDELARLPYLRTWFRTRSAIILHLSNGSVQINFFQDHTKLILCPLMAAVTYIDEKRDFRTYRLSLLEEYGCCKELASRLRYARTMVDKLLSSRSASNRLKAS
# Sequence of Macrophage colony-stimulating factor 1 receptor (Homo sapiens) (P07333 whole entry): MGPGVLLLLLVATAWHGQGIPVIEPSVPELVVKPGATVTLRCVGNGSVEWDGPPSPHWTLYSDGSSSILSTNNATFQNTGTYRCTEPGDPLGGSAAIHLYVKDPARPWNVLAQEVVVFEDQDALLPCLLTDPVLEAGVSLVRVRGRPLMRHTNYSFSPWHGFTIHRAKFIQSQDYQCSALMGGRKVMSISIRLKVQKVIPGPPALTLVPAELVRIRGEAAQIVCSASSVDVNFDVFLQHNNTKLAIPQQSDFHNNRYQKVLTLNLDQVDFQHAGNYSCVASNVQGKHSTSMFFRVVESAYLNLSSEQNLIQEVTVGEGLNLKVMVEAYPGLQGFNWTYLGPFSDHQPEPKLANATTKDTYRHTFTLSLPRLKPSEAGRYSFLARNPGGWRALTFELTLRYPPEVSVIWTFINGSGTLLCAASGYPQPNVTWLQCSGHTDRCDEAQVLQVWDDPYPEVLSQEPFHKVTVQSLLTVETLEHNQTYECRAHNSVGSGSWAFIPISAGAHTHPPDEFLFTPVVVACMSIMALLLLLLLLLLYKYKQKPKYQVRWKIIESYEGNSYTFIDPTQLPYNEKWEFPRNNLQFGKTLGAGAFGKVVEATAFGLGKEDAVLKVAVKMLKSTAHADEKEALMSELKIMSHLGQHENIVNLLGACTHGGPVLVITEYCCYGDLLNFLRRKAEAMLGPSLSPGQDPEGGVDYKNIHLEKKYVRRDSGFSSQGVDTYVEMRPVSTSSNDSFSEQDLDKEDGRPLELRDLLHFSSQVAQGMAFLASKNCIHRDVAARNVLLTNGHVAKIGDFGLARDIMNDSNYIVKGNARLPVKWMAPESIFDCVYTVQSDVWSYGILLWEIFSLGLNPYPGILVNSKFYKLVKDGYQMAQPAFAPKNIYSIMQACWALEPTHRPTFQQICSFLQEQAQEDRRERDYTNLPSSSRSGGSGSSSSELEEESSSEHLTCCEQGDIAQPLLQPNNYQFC
Structure (SMILES),inhibition [1] [%],inhibition [2] [%],inhibition [3] [%],inhibition [4] [%],inhibition [5] [%],inhibition [6] [%],inhibition [7] [%],inhibition [8] [%],inhibition [9] [%],inhibition [10] [%],inhibition [11] [%],inhibition [12] [%],inhibition [13] [%],inhibition [14] [%],inhibition [15] [%],inhibition [16] [%],inhibition [17] [%],inhibition [18] [%],inhibition [19] [%],inhibition [20] [%]
COc1cccc(-c2c[nH]c3c(N/N=C/c4ccncc4)ncnc23)c1,16.8,1.94,10.6,2.57,2.88,3.57,-1.66,2.88,3.62,4.67,5.28,2.36,1.97,7.43,62.7,4.35,29.5,21.6,68.6,14.4
COc1ccc(-c2oc3ncnc(N)c3c2-c2ccc(NC(=O)Nc3cc(C(F)(F)F)ccc3F)cc2)cc1,9.69,5.73,16.9,5.08,7.47,2.43,3.73,3.58,-1.9,6.04,39.3,5.59,4.48,8.85,47.1,47.4,98.4,21.9,90.2,8
COc1cc2c(cc1Nc1nc(Nc3ccsc3C(N)=O)c3cc[nH]c3n1)N(C(=O)CN(C)C)CCC2(C)C,35.2,2.74,2.8,6.02,7.22,2.59,5.27,12.7,42.1,4.77,9.86,56.7,89.4,40,22.1,3.15,5.12,81.7,94.3,0.64
